# Source: PubChem BioAssay
# “And” between values parts separate entries of the source, which are not always exact repeats. Identical values can stand only once. The source made the active and inactive calls.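 The calls were made as follows, unless noted: active = thallium flux through the channel raised or lowered by more than 3 SD from vehicle-only wells, actives on both sides; inactive = the rest.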
# Legend:
# [1] = test system: Hepatitis C virus NS3 helicase; assay: HCV NS3 helicase inhibitors, primary screen, biochemical, fluorescence polarization, NIH Clinical Collection (AID 743270; call rule not given here); conditions: NS3 helicase binding to Cy5-dT15 DNA, stronger effect = higher value, concentration not given here
# [2] = target: Single-stranded DNA-binding protein (Escherichia coli (strain K12)) (UniProt P0AGE0); assay: E. coli SSB displacement from DNA, counter-screen for HCV NS3 helicase inhibitor project, biochemical, fluorescence polarization, NIH Clinical Collection (AID 743271; in the data active = inhibition above about 28%); conditions: stronger effect = higher value, concentration not given here
# [3] = fluorescence interference in NS3h assay format, artefact control for HCV NS3 helicase inhibitor project, biochemical, NIH Clinical Collection (AID 743272; call rule not given here;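 also: HCV NS3 helicase with a Cy5 labelled single stranded DNA probe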); conditions: fluorescence interference counterscreen, stronger effect = lower value
# [4] = stimulators of nuclear beta-catenin in C2C12, primary screen, imaging, WNT3A-conditioned medium, mouse C2C12, NPC library (AID 1117326; in the data active = nuclear beta-catenin stimulation mostly above about 4.2%, no sharp cut-off; inactive = mostly below about 10%); conditions: stronger effect = higher value
# [5] = stimulators of insulin release from INS-1E, primary screen, cell-based, 5 mM glucose, NPC library (AID 1117329;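 active = compound raises insulin release from rat beta cells at 5 mM glucose, no numeric limit stated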); conditions: rat INS-1E insulin secretion, at 10 µM, stronger effect = higher value
# [6] = growth inhibition of GSK3B-pretreated HCT116 cells – cell-based, CellTiter-Glo, 0.2 to 20 µM (AID 1117336;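 active = compounds lowering colon cancer cell viability after pretreatment blocking the GSK3B kinase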); conditions: HCT116 viability after GSK3B inhibitor, at 20 µM, stronger effect = higher value
# [7] = inhibition of endothelial tube formation, primary screen, imaging, VEGF stimulated, CD31 staining, tube area, NPC library (AID 1117340;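 active = compound that reduces growth-factor-driven endothelial tube area in a mixed cell culture, no cutoff stated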); conditions: VEGF-stimulated ADSC/ECFC co-culture, at 10 µM, stronger effect = higher value
# [8] = glucagon-like peptide 1 release enhancers, primary assay, NCI-H716 cell line, NPC library (AID 1117341;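 active = compound raises GLP1 secretion from the human gut endocrine cells, with no numeric limit stated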); conditions: NCI-H716 cells, at 10 µM, stronger effect = higher value
# [9] = HCT116 colon cancer cell growth inhibition, primary screen, CellTiter-Glo luminescence, NPC library (AID 1117342;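 active = compounds that lower survival of HCT116 colon cancer cells in the luminescence readout, no numeric limit stated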); conditions: at 20 µM (top of the series)
# [10] = CellTiter-Glo luminescent readout of SW480 viability loss, NPC library primary (AID 1117343;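 active = compounds that lower viability of the colon cancer cells in the luminescence readout, with no numeric limit stated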); conditions: CellTiter-Glo luminescence; at 20 µM (top of the series)
# [11] = decreased DLD-1 cellular survival, CellTiter-Glo luminescent readout, NPC compound collection, primary HTS (AID 1117346;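 active = compounds that lower survival of DLD-1 colon cancer cells in the luminescence readout, no cutoff given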); conditions: DLD-1 viability, CellTiter-Glo luminescence; at 20 µM (top of the series)
# [12] = target: 6-phosphogluconate dehydrogenase, decarboxylating (Homo sapiens) (UniProt P52209); assay: 6PGD enzyme inhibitors, primary screen, biochemical, human, recombinant enzyme, NADPH absorbance (AID 1159550;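 active = at least 20% inhibition of 6-phosphogluconate dehydrogenase activity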); conditions: recombinant 6PGD, NADPH absorbance 341 nm; at 10 µM; stronger effect = higher value
# Sequence of 6-phosphogluconate dehydrogenase, decarboxylating (Homo sapiens) (P52209 whole entry, looked up): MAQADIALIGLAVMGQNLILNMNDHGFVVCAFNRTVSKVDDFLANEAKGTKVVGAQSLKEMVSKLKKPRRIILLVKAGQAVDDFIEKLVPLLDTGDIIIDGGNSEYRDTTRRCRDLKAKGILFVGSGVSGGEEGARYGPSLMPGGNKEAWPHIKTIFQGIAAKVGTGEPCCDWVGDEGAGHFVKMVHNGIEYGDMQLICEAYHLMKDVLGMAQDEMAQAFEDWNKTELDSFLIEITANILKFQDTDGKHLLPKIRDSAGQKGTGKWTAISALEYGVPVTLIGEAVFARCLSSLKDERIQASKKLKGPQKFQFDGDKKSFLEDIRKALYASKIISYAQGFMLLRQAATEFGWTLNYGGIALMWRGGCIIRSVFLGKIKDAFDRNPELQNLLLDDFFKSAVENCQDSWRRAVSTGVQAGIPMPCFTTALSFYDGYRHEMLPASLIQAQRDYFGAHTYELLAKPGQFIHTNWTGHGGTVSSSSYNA
# [13] = sensitizers of A549 cells to miR-34 induction, primary screen, imaging, A549 dox-inducible miR-34, nuclei and caspase counts (AID 1347080;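 active = compounds whose cell count with miR-34 switched on is under 0.7 times the count with it off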); conditions: A549 miR-34 inducible, Hoechst nuclei count, 48 h
# [14] = target: NAD(+) hydrolase SARM1 (Homo sapiens) (UniProt Q6SZW1); assay: SARM1 TIR NADase inhibitors, cell lysate, NAD-Glo luminescence (AID 1508614;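 active = compound whose remaining NAD level is above about 45 nM, limit read from the data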;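 also: higher remaining NAD means stronger inhibition of SARM1 NADase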); conditions: SAM-TIR HEK293T lysate NADase, at 1 µM, stronger effect = higher value
# Sequence of NAD(+) hydrolase SARM1 (Homo sapiens) (Q6SZW1 whole entry, looked up, the tested form may be a part): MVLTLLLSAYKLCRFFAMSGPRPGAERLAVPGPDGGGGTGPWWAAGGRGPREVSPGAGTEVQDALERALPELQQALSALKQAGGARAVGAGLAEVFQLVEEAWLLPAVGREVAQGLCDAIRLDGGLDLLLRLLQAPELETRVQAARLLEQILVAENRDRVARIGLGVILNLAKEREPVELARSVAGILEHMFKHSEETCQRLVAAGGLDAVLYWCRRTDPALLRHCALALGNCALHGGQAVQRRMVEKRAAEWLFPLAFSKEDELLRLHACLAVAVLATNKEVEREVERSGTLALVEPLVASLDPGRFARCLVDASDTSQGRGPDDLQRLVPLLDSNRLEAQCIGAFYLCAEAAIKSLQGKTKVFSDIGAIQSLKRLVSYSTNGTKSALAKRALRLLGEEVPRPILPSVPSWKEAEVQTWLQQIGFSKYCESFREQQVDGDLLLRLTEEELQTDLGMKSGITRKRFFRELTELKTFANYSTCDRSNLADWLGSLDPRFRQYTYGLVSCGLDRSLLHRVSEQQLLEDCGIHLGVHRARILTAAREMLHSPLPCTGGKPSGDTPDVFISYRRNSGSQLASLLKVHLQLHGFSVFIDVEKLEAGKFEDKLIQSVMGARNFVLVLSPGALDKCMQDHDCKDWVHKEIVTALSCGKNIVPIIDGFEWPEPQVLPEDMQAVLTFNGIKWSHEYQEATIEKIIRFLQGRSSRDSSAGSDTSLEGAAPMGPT
# [15] = target: Mitogen-activated protein kinase 7 (Homo sapiens) (UniProt Q13164); assay: ERK5 transactivation activators in reporter cells, primary screen, cell-based, HTS (AID 1508626;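 active = luciferase signal above three times the same-plate solvent-only control wells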;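 also: luciferase driven by Gal4-ERK5 fusion binding five Gal4 sites before minimal TATA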); conditions: HeLa Gal4-ERK5 transactivation, 18 h, at 5 µM, stronger effect = higher value
# Sequence of Mitogen-activated protein kinase 7 (Homo sapiens) (Q13164 whole entry, looked up, the tested form may be a part): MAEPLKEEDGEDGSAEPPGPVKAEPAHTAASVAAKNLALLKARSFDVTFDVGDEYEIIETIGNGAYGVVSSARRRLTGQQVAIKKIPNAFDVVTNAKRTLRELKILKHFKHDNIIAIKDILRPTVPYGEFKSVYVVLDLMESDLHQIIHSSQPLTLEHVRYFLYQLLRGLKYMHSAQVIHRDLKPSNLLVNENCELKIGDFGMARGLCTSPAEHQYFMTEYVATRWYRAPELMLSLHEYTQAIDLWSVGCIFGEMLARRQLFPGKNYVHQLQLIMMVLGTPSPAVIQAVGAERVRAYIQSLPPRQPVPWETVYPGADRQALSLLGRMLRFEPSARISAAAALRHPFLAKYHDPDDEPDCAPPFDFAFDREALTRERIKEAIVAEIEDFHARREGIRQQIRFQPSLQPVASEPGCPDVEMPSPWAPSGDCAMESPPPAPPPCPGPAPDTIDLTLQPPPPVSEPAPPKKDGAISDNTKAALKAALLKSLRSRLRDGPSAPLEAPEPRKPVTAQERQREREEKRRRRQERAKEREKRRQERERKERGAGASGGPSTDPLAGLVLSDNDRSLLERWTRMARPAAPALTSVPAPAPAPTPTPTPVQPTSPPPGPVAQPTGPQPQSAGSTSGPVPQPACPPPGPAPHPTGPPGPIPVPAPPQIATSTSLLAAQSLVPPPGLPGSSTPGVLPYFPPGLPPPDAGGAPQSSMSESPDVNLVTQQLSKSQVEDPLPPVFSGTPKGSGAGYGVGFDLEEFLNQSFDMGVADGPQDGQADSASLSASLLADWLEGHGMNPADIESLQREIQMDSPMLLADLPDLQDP
# [16] = test system: F380Y; assay: modulators of BK channel variants, profiling panel, selectivity assay, cell-based, U2OS BacMam, thallium flux, beta subunits (AID 1259406); conditions: at 30 µM;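 also: initial slope of Thallos dye fluorescence rise after thallium is added; log ratio against the mean of 0.3% DMSO vehicle wells on the same plate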
# [17] = test system: F380Y/beta2Delta; assay: as above; conditions: at 30 µM
# [18] = target: Calcium-activated potassium channel subunit alpha-1 (Homo sapiens) + Leucine-rich repeat-containing protein 26 (Homo sapiens) (UniProt Q12791+Q2I0M4); assay: as above; conditions: F380Y/Slo1WT/gamma1, at 30 µM
# Sequence of Calcium-activated potassium channel subunit alpha-1 (Homo sapiens) + Leucine-rich repeat-containing protein 26 (Homo sapiens) (Q2I0M4 whole entry, looked up, one chain of several): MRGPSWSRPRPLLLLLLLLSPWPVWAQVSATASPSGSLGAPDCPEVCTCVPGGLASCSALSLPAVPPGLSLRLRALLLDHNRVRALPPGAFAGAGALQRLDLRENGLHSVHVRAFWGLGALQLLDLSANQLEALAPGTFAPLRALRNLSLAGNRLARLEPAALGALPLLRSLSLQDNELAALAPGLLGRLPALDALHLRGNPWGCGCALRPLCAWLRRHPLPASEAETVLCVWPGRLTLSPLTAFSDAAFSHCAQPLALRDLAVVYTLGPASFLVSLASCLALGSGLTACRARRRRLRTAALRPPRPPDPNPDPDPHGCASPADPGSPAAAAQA
# [19] = survival rescue of mitochondrial mutant cells in low glucose, primary screen, MELAS cybrids, Rieske KO mouse fibroblasts, CellTiter-Glo (AID 1508586;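 active = mean z-score across replicates of 1.96 or higher in either the MELAS or the Rieske mutant cell line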;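 also: z relative to plate mean and SD of compound and empty wells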)
# [20] = stronger effect = lower value, cell number ratio, induced over uninduced
# [21] = measured here: relative caspase fold change +Dox/-Dox
# [22] = measured here: total cells with miR-34 induction, stronger effect = lower value
# [23] = measured here: total cells without miR-34 induction
# [24] = MELAS cybrid survival, CellTiter-Glo 48 h, stronger effect = higher value
# [25] = Rieske KO mouse fibroblast survival, CellTiter-Glo 72 h
compound,measurement,setting,value
CC(=O)OCC(=O)[C@@]1(O)CC[C@H]2[C@@H]3CCC4=CC(=O)C=C[C@]4(C)[C@H]3[C@@H](O)C[C@@]21C,inhibition,[1],-5% (inactive)
same,inhibition,[2],-0.48% (inactive)
same,fluorescence ratio,[3],0.91 (inactive)
same,nuclear beta-catenin stimulation,[4]; at 10 µM,1.2% (inactive)
same,nuclear beta-catenin stimulation,"[4]; stimulation, at 2 µM",0%
same,insulin secretion stimulation,[5],1% (inactive)
same,viability decrease,[6],6.6% (inactive)
same,tube area decrease,[7],5.5% (inactive)
same,GLP1 secretion stimulation,[8],1.2% (inactive)
same,inhibition of viability,[9],-4.6% (inactive)
same,viability decrease (inhibition),[10],-9.3% (inactive)
same,viability decrease (inhibition),[11],-10.8% (inactive)
same,inhibition,[12],20% (inactive)
same,fold change,[13]; [20],0.981 (inactive)
same,fold change,[13]; [21],0.792
same,cell count,[13]; [22],8020
same,cell count,[13]; [23],8180
same,remaining NAD,[14],10 nM (inactive)
same,luciferase signal,[15],60 AU (inactive)
same,log fold change Tl+ flux,[16],0.0438 (inactive)
same,log fold change Tl+ flux,[17],-0.0297 (inactive)
same,log fold change Tl+ flux,[18],0.072 (inactive)
CC1(C)O[C@@H]2C[C@H]3[C@@H]4C[C@H](F)C5=CC(=O)C=C[C@]5(C)[C@H]4[C@@H](O)C[C@]3(C)[C@]2(C(=O)CO)O1,inhibition,[1],-0.45% (inactive)
same,inhibition,[2],-1.24% (inactive)
same,fluorescence ratio,[3],0.99 (inactive)
same,nuclear beta-catenin stimulation,[4]; at 10 µM,-0.2% (inactive)
same,nuclear beta-catenin stimulation,"[4]; stimulation, at 2 µM",1.6%
same,insulin secretion stimulation,[5],1.6% (inactive)
same,viability decrease,[6],-31.1% (inactive)
same,tube area decrease,[7],-14.6% (inactive)
same,GLP1 secretion stimulation,[8],-0.5% (inactive)
same,inhibition of viability,[9],-1.83% (inactive)
same,viability decrease (inhibition),[10],15% (inactive)
same,viability decrease (inhibition),[11],-3.1% (inactive)
same,inhibition,[12],-16.5% (inactive)
same,fold change,[13]; [20],1 (inactive) and 0.779 (inactive)
same,fold change,[13]; [21],1.38 and 0.877
same,cell count,[13]; [22],7820 and 5180
same,cell count,[13]; [23],7800 and 6650
same,z-score,[19]; [24],-0.397 (inactive)
same,z-score,[19]; [25],0.665
same,remaining NAD,[14],10 nM (inactive)
same,luciferase signal,[15],344 AU (active)
same,log fold change Tl+ flux,[16],0.00732 (inactive)
same,log fold change Tl+ flux,[17],-0.0212 (inactive)
same,log fold change Tl+ flux,[18],-0.0123 (inactive)
CC(=O)OCC(=O)[C@@]1(O)CC[C@H]2[C@@H]3CCC4=CC(=O)CC[C@]4(C)[C@H]3C(=O)C[C@@]21C,inhibition,[1],-0.45% (inactive)
same,inhibition,[2],-0.48% (inactive)
same,fluorescence ratio,[3],1.01 (inactive)
same,nuclear beta-catenin stimulation,[4]; at 10 µM,1.3% (inactive)
same,nuclear beta-catenin stimulation,"[4]; stimulation, at 2 µM",0.9%
same,insulin secretion stimulation,[5],2.1% (inactive)
same,viability decrease,[6],3.8% (inactive)
same,tube area decrease,[7],-2.1% (inactive)
same,GLP1 secretion stimulation,[8],7% (inactive)
same,inhibition of viability,[9],-5.5% (inactive)
same,viability decrease (inhibition),[10],-2.6% (inactive)
same,viability decrease (inhibition),[11],-11.3% (inactive)
same,inhibition,[12],-3.27% (inactive)
same,fold change,[13]; [20],0.993 (inactive) and 0.93 (inactive)
same,fold change,[13]; [21],1.87 and 1.55
same,cell count,[13]; [22],10600 and 10400
same,cell count,[13]; [23],10700 and 11200
same,remaining NAD,[14],10 nM (inactive)
same,luciferase signal,[15],28 AU (inactive)
same,log fold change Tl+ flux,[16],-0.00173 (inactive)
same,log fold change Tl+ flux,[17],-0.0255 (inactive)
same,log fold change Tl+ flux,[18],-0.0083 (inactive)
CC(=O)O[C@]1(C(C)=O)CC[C@H]2[C@@H]3C=C(C)C4=CC(=O)CC[C@]4(C)[C@H]3CC[C@@]21C,inhibition,[1],3.56% (inactive)
same,inhibition,[2],3.75% (inactive)
same,fluorescence ratio,[3],0.98 (inactive)
same,nuclear beta-catenin stimulation,[4]; at 10 µM,2.7% (inactive)
same,nuclear beta-catenin stimulation,"[4]; stimulation, at 2 µM",1.9%
same,insulin secretion stimulation,[5],0.1% (inactive)
same,viability decrease,[6],-86.9% (inactive)
same,tube area decrease,[7],-10.2% (inactive)
same,GLP1 secretion stimulation,[8],0% (inactive)
same,inhibition of viability,[9],46.5% (inactive)
same,viability decrease (inhibition),[10],59.6% (active)
same,viability decrease (inhibition),[11],22.4% (inactive)
same,inhibition,[12],-2.23% (inactive)
same,fold change,[13]; [20],0.793 (inactive) and 0.839 (inactive)
same,fold change,[13]; [21],1.65 and 1.15
same,cell count,[13]; [22],7300 and 6980
same,cell count,[13]; [23],9200 and 8320
same,z-score,[19]; [24],-0.444 (inactive) and 0.0969 (inactive)
same,z-score,[19]; [25],-0.239 and -0.33
same,remaining NAD,[14],10 nM (inactive)
same,luciferase signal,[15],52 AU (inactive)
same,log fold change Tl+ flux,[16],0.00819 (inactive)
same,log fold change Tl+ flux,[17],0.0101 (inactive)
same,log fold change Tl+ flux,[18],-0.00133 (inactive)
